Results reported in PubChem BioAssay (NCI).
Compounds without any hit were thinned out: in the full panel of roughly 83,000, 20% have a hit.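 Activity criterion: percent growth below 10, measured after cells in 96-well plates were exposed to a single compound concentration for 48 hours.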 Activity calls are given as the source filed them.

Tests used:
Test in all cases: NCI-60 one-dose screen, 48 h (100 = growth as untreated, 0 = no growth, -100 = all killed)
Conditions in all cases: 10 µM unless noted
[1] = tested on: T-47D breast
[2] = tested on: BT-549 breast
[3] = tested on: MDA-MB-435 melanoma
[4] = tested on: MCF7 breast
[5] = tested on: HCT-116 colon
[6] = tested on: HCC-2998 colon
[7] = tested on: KM12 colon
[8] = tested on: SW-620 colon

Measured: growth

Cc1ccc(-c2nc(N3CCN(CC(=O)Nc4ccc(Cl)c(C(F)(F)F)c4)CC3)c3ccccc3n2)cc1
inactive: [1] 74.7% | [2] 94.2% | [3] 94.6% | [4] 74.7% | [5] 79.2% | [6] 112% | [7] 94.2%

Cc1cccc2c3c(sc12)C(c1ccc(F)cc1)C(C#N)=C(N)O3 (stereo unspecified)
active: [2] -0.876% | [4] 8.42% | [5] 7.07% | [7] 2.86%
inactive: [1] 66.1% | [8] 21.3% | [6] 21.9%

COc1ccc(-c2cc(-c3ccc(Cl)cc3)c(C#N)c(=O)n2CCCCCC(=O)Nc2ccccc2N)cc1
inactive: [1] 18.6% | [2] 58.4% | [8] 42.4% | [4] 31% | [5] 22.5% | [6] 82.8% | [7] 40.4%

CC(C)C(=O)Nc1ccc(-c2nc(-c3cccc(OCCN4CCOCC4)c3)c(-c3ccnc(Br)c3)[nH]2)cc1
inactive: [1] 39% | [2] 56.4% | [8] 50.4% | [4] 15.9% | [5] 44.5% | [6] 66.2% | [7] 33.7%

O=S(=O)(Nc1ccc(-c2nc(-c3cccc(OCCN4CCOCC4)c3)c(-c3ccnc(Br)c3)[nH]2)cc1)c1ccccc1
active: [4] 9.52% | [7] 8.86%
inactive: [1] 26.6% | [2] 54.3% | [8] 43.5% | [5] 23.6% | [6] 19.1%

CCCCCCCCCCCCCCCCCCOc1ccc(CC(=O)OCC[N+]2(C)CCCCC2)cc1
inactive: [1] 92.6% | [2] 112% | [8] 96.2% | [4] 91% | [5] 57.7% | [6] 97.4% | [7] 101%

CCOC(=O)C1=C(N)Oc2c(sc3c(CC)cccc23)C1c1ccc(F)cc1 (stereo unspecified)
inactive: [1] 26.8% | [2] 73.6% | [8] 22.3% | [4] 10.2% | [5] 25.5% | [6] 61.4% | [7] 24%

Cc1cccc2c1S/C(=C/c1ccc([N+](=O)[O-])cc1)C2=O
inactive: [1] 85% | [2] 124% | [8] 30.2% | [5] 17.1% | [6] 122% | [7] 107%
active: [4] 9.54%

CCn1cnc2c1c(=O)[nH]c(=O)n2CC1CCC(CNS(=O)(=O)c2ccc(OC3CCOCC3)c(F)c2)CC1 (stereo unspecified)
inactive: [1] 19.9% | [2] 72.7% | [8] 65.1% | [4] 26.7% | [5] 49.2% | [6] 63.9% | [7] 59.9%

COc1ccc(NC2=C(Br)C(=O)C(C)=C(C)C2=O)cc1
active: [1] -33.9%
inactive: [2] 101% | [8] 98.9% | [4] 63.5% | [5] 14.1% | [6] 99.6% | [7] 94.8%

CCc1cccc2c3c(sc12)C(c1ccc(F)cc1)C(C#N)=C(N)O3 (stereo unspecified)
inactive: [1] 42.1% | [2] 19.7% | [8] 30.3% | [4] 16.1% | [5] 17.7% | [6] 15.4% | [7] 25.1%

COc1cccc(-c2nc(-c3ccc(NC(=O)OC(C)C)cc3)[nH]c2-c2ccnc(Br)c2)c1
inactive: [2] 48% | [8] 34.2% | [4] 10.5% | [5] 13.2% | [6] 39.5% | [7] 17%
active: [1] 6.55%

CCC(=O)Nc1ccc(-c2nc(-c3cccc(OC)c3)c(-c3ccnc(Br)c3)[nH]2)cc1
inactive: [1] 28.4% | [2] 77.4% | [8] 80.4% | [4] 25.5% | [5] 63.7% | [6] 69% | [7] 43.2%

CCOC(=O)Nc1ccc(-c2nc(-c3cccc(OCCN4CCOCC4)c3)c(-c3ccnc(Br)c3)[nH]2)cc1
inactive: [1] 35.6% | [2] 56.4% | [8] 42.6% | [4] 11.6% | [5] 30.9% | [6] 38.5% | [7] 20.2%

CCOc1cccc(NC2=C(Br)C(=O)C(C)=C(C)C2=O)c1
inactive: [2] 96.4% | [8] 105% | [4] 18.4% | [5] 52% | [6] 119% | [7] 106%
active: [1] -35.3%

CCCCn1c(-c2ccc(-c3nc(-c4ccc(Cl)cc4)no3)cc2)nc(-c2ccccc2)c1-c1ccccc1
inactive: [1] 76.3% | [2] 101% | [8] 88.8% | [4] 79% | [5] 75.4% | [6] 105% | [7] 95.2%

CCOC(=O)C1=C(N)Oc2c(sc3c(C)cccc23)C1c1ccc(OC)cc1 (stereo unspecified)
active: [4] 7.65%
inactive: [1] 26% | [2] 49.6% | [5] 18.4% | [6] 74.4% | [7] 27.4%

Cc1cccc(NC2=C(Cl)C(=O)c3nc(C)ccc3C2=O)c1
active: [1] -50.2% | [2] 3.34% | [8] -13.7% | [4] -57.8% | [5] -47.6% | [6] 3.47%
inactive: [7] 33.5%

CCCCn1c(-c2ccc(C(=O)O/N=C(\N)c3ccc(OC)cc3)cc2)nc(-c2ccccc2)c1-c1ccccc1
active: [1] -31.8% | [8] 5.52% | [4] -24.7% | [5] -33.6% | [6] 1.5% | [7] 9.02%
inactive: [2] 11.7%

CCc1cccc2c1S/C(=C/c1ccc(OC)cc1)C2=O
inactive: [1] 53.9% | [2] 55.5% | [8] 30% | [4] 22.3% | [5] 34.3% | [6] 77.7% | [7] 28.6%

CCOC(=O)C1=C(N)Oc2c(sc3c(C)cccc23)C1c1ccc(Cl)cc1 (stereo unspecified)
inactive: [1] 17.6% | [2] 65.7% | [8] 23.7% | [5] 23.9% | [6] 49.3% | [7] 15.3%
active: [4] 8.74%

O=C(CCN1C(=O)/C(=C/c2ccc(O)cc2)SC1=S)Nc1ccc(Cl)cc1
inactive: [1] 102% | [2] 99.8% | [4] 89% | [5] 92.2% | [6] 115% | [7] 97.7%

O=C(CCN1C(=O)/C(=C/c2ccc(O)cc2)SC1=S)Nc1ccccc1
inactive: [1] 104% | [2] 93.1% | [8] 102% | [4] 96.6% | [5] 98.2% | [6] 111% | [7] 99.1%

CSc1ccc2c(c1)c(CCN)c(C)n2Cc1ccc(Cl)c(Cl)c1
active: [1] -73.7% | [3] -91.4% | [8] -63.8% | [4] -68.9% | [5] -92.3% | [6] -88.4% | [7] -90.2%

CCCCCCn1c(-c2ccc(C(=O)O/N=C(\N)c3ccc(OC)cc3)cc2)nc(-c2ccccc2)c1-c1ccccc1
inactive: [7] 15.7%
active: [1] -30.4% | [2] -2.06% | [8] -1.32% | [4] -39.3% | [5] -56.1% | [6] 3.48%

Cc1ccc(-c2cnc3sc(C(=O)NCCc4ccccc4)c(C)n23)cc1
inactive: [1] 70% | [2] 79.5% | [8] 91.9% | [4] 83.2% | [5] 95.6% | [6] 96.9% | [7] 96%

CC(C)OC(=O)Nc1ccc(-c2nc(-c3cccc(OCCN4CCOCC4)c3)c(-c3ccnc(Br)c3)[nH]2)cc1
active: [4] -9.12%
inactive: [1] 31.2% | [2] 42.1% | [8] 19.9% | [5] 22.3% | [6] 29.4% | [7] 10.4%

CCc1cccc2c3c(sc12)C(c1ccc(Cl)cc1)C(C#N)=C(N)O3 (stereo unspecified)
inactive: [1] 27.8% | [2] 50.8% | [8] 33.4% | [4] 10.3% | [5] 17.9% | [6] 17.5% | [7] 18.5%

O=C(Nc1ccc(-c2nc(-c3cccc(OCCN4CCOCC4)c3)c(-c3ccnc(Br)c3)[nH]2)cc1)c1ccccc1
active: [8] 2.49% | [4] -46% | [5] 10% | [7] 0.737%
inactive: [1] 27.6% | [2] 45% | [6] 11.3%
